Screening results (PubChem BioAssay)
An excerpt weighted towards active compounds, which were near 6.9% of everything screened.
Giardia kill: Giardia lamblia killing; 0.15% of 340,000 active; Giardia lamblia trophozoite viability; activity change, % at 7.66 µM, hits read low; in the data active = activity change below about -80%; inconclusive = between about -30% and that limit;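 also: parasites exposed to compound for two days anaerobically before the ATP read; % is scaled to controls: 0 for no effect and ±100 for the full control effect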
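Media and compound were dispensed first, then trophozoites at 100 cells/well; plates sat 48 hrs at 37 deg C without oxygen before ATP luminescence reagent was added and read after 15-30 min at room temperature.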
Vif-A3F inh: blocks the Vif interaction with APOBEC3F. HeLa A3F-eYFP + Vif (tagged APOBEC3F with the HIV-1 protein that degrades it), YFP fluorescence increase. Potency, µM (doses to about 46.1 µM), for inactives: top-dose activity, negative = active. 0.2% of 390,000 active. AID 602313; also: potency is read from the fitted curve at half-maximal effect; % of control where 0% means no effect; nearly all actives have a fitted effect of over 65% in size
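HeLa cells stably expressing Vif plus C-terminally eYFP-tagged A3F were seeded, incubated overnight at 37 deg C, dosed with compound, incubated overnight again at 37 deg C. Yellow fluorescence (Ex 488/Em 500-530) reported blocked Vif-mediated A3F-eYFP degradation.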
IL-1B inflam inh: inflammasome signaling inhibition, IL-1 beta readout. THP-1 LPS/ATP IL-1B secretion, AlphaLISA, 16 h; stronger effect = lower value. activity change, % at 57.5 µM. 4.7% of 360,000 active; in the data active = activity change below about -50%; inconclusive = mostly about -30% to -49%; also: % is scaled to controls: 0 for no effect and ±100 for the full control effect
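THP-1 cells pretreated 1 hr with compounds (up to 57.5 uM final), then stimulated with LPS (250 ng/mL final) plus ATP (1.25 mM final); secreted IL-1B measured by AlphaLISA after 16 hr, decreased signal indicating inhibition.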
SW480 rerep: induces DNA re-replication in SW480 colon adenocarcinoma cells; SW480 DNA re-replication, Hoechst DNA content imaging, 48 h; Potency, µM (highest dose often 46.1 µM), inactives show at the highest dose re-replication activation, hits mostly activators; 1.8% of 340,000 active; also: potency is read from the fitted curve at half-maximal effect; % of control where 0% means no effect; nearly all actives have a fitted effect of over 55% in size
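250 cells/well; 23 nL cpd via pin tool; 48 hr, 37 C, 5% CO2; Hoechst 40 min; imager read of total nuclear intensity, ex 405/em 500-530 nm.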
Vif-APOBEC3G blk: blocks the Vif interaction with human APOBEC3G | Q9HC16 | HeLa A3G-eYFP + Vif (tagged APOBEC3G with the HIV-1 protein that degrades it), YFP fluorescence, overnight | Potency, µM (doses to about 46.1 µM), for inactives: top-dose activity, negative = active, actives largely listed as inhibitors | 0.076% of 410,000 active | AID 602310; also: potency is read from the fitted curve at half-maximal effect; % is scaled to controls: 0 for no effect and ±100 for the full control effect; nearly all actives have a fitted effect of over 60% in size
Target sequence (Q9HC16 whole entry, looked up): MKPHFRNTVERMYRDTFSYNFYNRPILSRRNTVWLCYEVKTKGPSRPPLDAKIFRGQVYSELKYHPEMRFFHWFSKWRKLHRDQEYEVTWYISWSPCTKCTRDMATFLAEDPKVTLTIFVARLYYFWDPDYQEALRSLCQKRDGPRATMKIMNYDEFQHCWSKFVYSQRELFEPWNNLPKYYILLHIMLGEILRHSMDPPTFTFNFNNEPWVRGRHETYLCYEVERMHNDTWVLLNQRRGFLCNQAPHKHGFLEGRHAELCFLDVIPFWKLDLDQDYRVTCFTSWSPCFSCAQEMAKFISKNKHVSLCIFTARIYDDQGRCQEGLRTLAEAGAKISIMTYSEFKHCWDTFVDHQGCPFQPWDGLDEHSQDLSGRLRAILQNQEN
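HeLa cells stably expressing Vif and C-terminally eYFP-tagged A3G, seeded overnight at 37 deg C, then exposed to compound by pintool overnight at 37 deg C. Rise in yellow fluorescence (Ex 488/Em 500-530, Acumen) marks blocked Vif-driven A3G degradation.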
MCF10A rerep: inducers of DNA re-replication in MCF 10A breast cells; MCF 10A DNA re-replication, Hoechst nuclear intensity, 48 h; Potency, µM (titrated, usually from 46.1 µM), inactives show top-dose activity, positive = re-replication, usual class: activators; 2.9% of 350,000 active; also: potency is read from the fitted curve at half-maximal effect; % of control where 0% means no effect; nearly all actives have a fitted effect of over 50% in size
* marks the source's active call; other numbers are inactive results; ? = inconclusive; · = no result given. Unless noted, calls follow the shape of the dose curve; as a rule, active = well fitted curve in the direction sought with a large enough effect; inconclusive = small, poorly fitted or top-dose-only effect, or another doubt; inactive = no such curve, though single readings can be large; an effect the other way counts as inactive or inconclusive.

SMILES	Giardia kill	Vif-A3F inh	IL-1B inflam inh	SW480 rerep	Vif-APOBEC3G blk	MCF10A rerep
COc1ccc(CNS(=O)(=O)CCNCc2ccccc2OC)cc1	3.5	-5.2%	6.2	-4.3%	0.1%	-4.0%
COC(=O)c1ccc(OC)c(CN2C(=O)N(c3ccc(C(C)=O)cc3)S(=O)(=O)c3ccccc32)c1	·	0.5%	·	·	-1.4%	·
O=C(Cn1ncc2c3ccccc3n(Cc3cccc(Cl)c3)c2c1=O)NC1CCCCCC1	·	1.3%	·	·	-6.8%	·
COCc1cc(C)nc2sc(C(=O)Nc3ccccc3Br)c(N)c12	-24.3	?	29.5	1.84µM*	-11.6%	?
COc1ccc(CNC(=O)c2nc(S(=O)(=O)Cc3ccccc3)ncc2Cl)cc1	-10.5	1.1%	-98.5*	-16.1%	?	?
Cc1nn(C)cc1C(=O)Nc1cc(Oc2ccc(Cl)cc2)cc([N+](=O)[O-])c1	10.1	0.2%	22.4	21.9%	0.3%	97.4%
CCOc1ncccc1C(=O)N(C)CC(=O)Nc1ccc(C)cc1	3.3	2.2%	7.1	-1.4%	0.1%	5.5%
CCOC(=O)C(Nc1ccc2ccccc2c1)C(=O)OCC	9.3	1.0%	13.4	13µM*	-23.0%	4.61µM*
O=C(c1ccc(Br)cc1)c1sc(N2CCOCC2)nc1-c1ccccc1	-4.1	12.6%	-4.3	10.7%	-4.9%	16.4µM*
CCOC(=O)C1=C(C)NC(=O)NC1c1ccc(N2CCC(c3ccccc3)=N2)cc1 (configuration not stated)	-17.7	-13.1%	-14.0	23.1µM*	-15.1%	?
Cn1c(NCc2ccc3occc3c2)nc2cc(-c3ccc(F)cc3)sc2c1=O	·	·	11.6	·	1.8%	·
CCOC(=O)N1CCC(n2c(SCC(=O)NCCC3=CCCCC3)nc3ccccc3c2=O)CC1	-6.1	-1.2%	-1.2	?	3.1%	25.9µM*
CCCCC(=O)NNC(=O)c1c(O)c2ccccc2[nH]c1=O	16.5	1.1%	0.0	-4.6%	-3.1%	?
CCN(CC)c1ccc(N=Cc2c(C)[nH]c3ccccc23)cc1	6.7	11.5%	23.5	8.2µM*	-15.2%	18.4%
CCOc1ccc(NC(=O)CN(c2ccccc2OCC)S(=O)(=O)c2ccccc2)cc1	·	0.4%	·	·	-3.6%	·
O=C(Nc1ccc(Cl)cc1)C1CCC(CNS(=O)(=O)c2ccc(Br)s2)CC1 (configuration not stated)	·	-9.7%	·	·	-5.0%	·
N#CC1=C(N)Oc2cc(N)ccc2C1C1CC=CCC1 (configuration not stated)	-12.5	-1.2%	1.9	16.4µM*	?	6.51µM*
Cc1cc(NC(=O)/C(C#N)=C\c2ccc(-c3ccc(SC(F)F)cc3)o2)n(-c2ccccc2)n1	16.4	10µM*	16.9	-23.4%	?	-50.4%
CC1CCN(CCc2nc3cc(NC(=O)COc4ccc([N+](=O)[O-])cc4)ccc3n2C)CC1	-1.8	-6.3%	-101.2*	20.6µM*	0.4%	?
CCC(CC)C(=O)OCc1cc(=O)n2nc(C3CC3)sc2n1	·	-3.4%	·	·	0.0%	·
CCOC(=O)c1oc2cccc(OCC(O)CNC(C)C)c2c1C (configuration not stated)	0.0	-22.2%	-50.1*	?	3.4%	?
O=C(NC1CCCc2c1cnn2-c1cc(F)cc(F)c1)c1ccccn1 (configuration not stated)	-7.0	-5.9%	-16.1	-3.2%	-3.9%	2.5%
Nc1c(C(=O)Nc2ccccc2)c2nc3ccccc3nc2n1-c1ccc(O)cc1	-15.0	-5.1%	0.0	7.31µM*	-0.3%	14.6µM*
O=C(Nc1cnn(Cc2ccc(F)cc2)c1)c1noc2c1CCCC2	10.1	-13.0%	22.3	26.0%	-10.6%	4.61µM*
CCOCCCn1c(=NC(=O)c2ccco2)c(C(=O)OCC)cc2c(=O)n3cccc(C)c3nc21	27.3	?	-20.1	1.64µM*	1.4%	?
O=C(Cc1ccc(Cl)cc1)Nc1ccc(-c2cc3ccccc3oc2=O)c(Cl)c1	12.1	-14.5%	23.2	7.31µM*	?	2.31µM*
Cc1cccc(C2=NN(c3ccc(Br)cc3)[C@@H](C(=O)N3CCOC3=O)[C@@H]2c2ccc(F)cc2)c1	0.6	3.5%	-11.7	9.2µM*	-1.7%	?
COc1cccc(NC(=O)CCSc2nc(-c3ccco3)cc(C(F)(F)F)n2)c1	·	1.0%	·	·	2.8%	·
COc1ccc(C2CC(c3ccccc3)Oc3cc4c(cc32)OCO4)cc1 (configuration not stated)	-7.5	·	·	·	0.9%	·
